Source: PubChem BioAssay
HT1080 IDH1KD tx: qHTS for induction of synthetic lethality in tumor cells producing 2HG: qHTS for the HT-1080-IDH1KD cell line | HT-1080 IDH1 knockdown viability, ATP luminescence, 48 h | Potency, µM (top dose mostly 46.1 µM), usual class: cytotoxic | 360,000 tested, 2% active
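Viability of IDH1-knockdown HT-1080 fibrosarcoma cells was assessed by CellTiter-Glo after 48 h at 37 °C with titrated compound; concentration-effect curves were classified by fit quality and response size.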
ATXN viability: Viability Counterscreen for Primary qHTS for Inhibitors of ATXN expression | Potency, µM (top dose mostly 56.7 µM), usual class: cytotoxic | S2 cells (HEK-293 line with an ATXN2-luciferase reporter) viability, CellTiter-Fluor protease fluorescence, 24 h | 400,000 tested, 0.49% active; also: nearly all actives have a fitted effect of over 40% in size
HT1080NT lethal: qHTS for induction of synthetic lethality in tumor cells producing 2HG: qHTS for the HT-1080-NT fibrosarcoma cell line; HT-1080-NT fibrosarcoma viability, CellTiter-Glo ATP luminescence, 48 h; AID 686970, 2013; 360,000 tested, 1.6% active; Potency, µM (series often up to 46.1 µM), hits mostly cytotoxic;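 also: NT is the 2HG producing partner of a matched IDH1 knockdown line; nearly all actives have a fitted effect of over 55% in size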
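750 cells/well, RPMI + 5% FBS; 2 h settle, compound pin-transfer, 48 h at 37 degrees C. CellTiter-Glo 10 min RT, luminescence. Normalized to DMSO and media-only wells.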
HepG2 viability: qHTS for Inhibitors of TGF-b: Cytotox Counterscreen; HepG2 CAGA-GFP viability, ATP luminescence, 18 h; Potency, µM (titrated, usually from 46.1 µM), most hits filed as cytotoxic; 410,000 tested, 0.76% active
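CellTiter-Glo luminescence gave cytotoxicity after 18 hours at 37 degrees C. The cells were HepG2 CAGA-GFP in 1% FBS DMEM, stimulated with 500 pg/mL TGF-beta after compound addition. %Activity was normalised to no-cell wells (complete cell-killing) and DMSO (no toxicity), and curves were fitted and classified.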
ATXN2 expr inh: Primary qHTS for Inhibitors of ATXN expression | HEK-293 ATXN2-luciferase reporter, luminescence, 24 h | Potency, µM (doses to about 57 µM), hits mostly inhibitors | 360,000 tested, 0.72% active | AID 1745845, 2022; also: nearly all actives have a fitted effect of over 55% in size
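ATXN2-luciferase reporter cells (luciferase flanked by upstream and downstream ATXN2 gene portions) were treated 24 h at 37 °C with compounds at up to 57 uM. SteadyGlo luminescence gave expression; GF-AFC fluorescence gave viability.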
TGFb SMAD3 inh: qHTS for Inhibitors of TGF-b | 410,000 tested, 1.2% active | Potency, µM (titrated, usually from 46.1 µM), most hits filed as inhibitors | HepG2 CAGA-GFP TGF-b/SMAD3 reporter, GFP fluorescence, 18 h; TGF-beta stimulated, 500 pg/mL final; also: nearly all actives have a fitted effect of over 65% in size
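Read-out: total well GFP (ex488/em500-530) summed from mean per-cell fluorescence. Cells: HEPG2 CAGA-GFP, 1% FBS DMEM, 18 h at 37 degrees C with 500 pg/mL final TGF-beta. Unstimulated wells served as the full-inhibition control; stimulated DMSO wells = 0%.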
Each line names hits and unclear results; the compound was inactive in the other large screens; ! = a repeat was not active. Rows were chosen to be rich in hits. Some 3.8% of all compounds tested hit in one or more screens of this group. Calls follow the shape of the dose curve; as a rule, active = well fitted curve in the direction sought with a large enough effect; inconclusive = small, poorly fitted or top-dose-only effect, or another doubt; inactive = no such curve, though single readings can be large; an effect the other way counts as inactive or inconclusive.

Cc1cccc(OCCCCn2nnc3sc4c(c3c2=O)CCC(C)C4)c1 (stereo not given)	none (no result: HT1080 IDH1KD tx, HT1080NT lethal)
CCCC1=Nc2cc(C(=O)NC3CCCC3)ccc2Sc2ccc(C)cc21	TGFb SMAD3 inh 0.79µM (no result: HT1080 IDH1KD tx, ATXN viability, HT1080NT lethal, ATXN2 expr inh)
Cc1ncc([N+](=O)[O-])n1C	none (no result: HT1080 IDH1KD tx, HT1080NT lethal, HepG2 viability, TGFb SMAD3 inh)
CC(C)(C)S(=O)(=O)c1nc2ccccc2s1	none
Cc1cc(NC(=O)c2cc(-c3ccncc3)nc3c(C)cccc23)no1	HT1080 IDH1KD tx 3.66µM, HT1080NT lethal 5.8µM
Cc1[nH]n(-c2ccccc2)c(=O)c1/C=N/NC(=O)c1cccc(F)c1	HT1080 IDH1KD tx 7.31µM, ATXN viability inconclusive, HT1080NT lethal 10.3µM, HepG2 viability 15.8µM, TGFb SMAD3 inh inconclusive (no result: ATXN2 expr inh)
Cc1cc(NC(=O)NC2(C(F)(F)F)Oc3ccc(Cl)cc3O2)no1 (stereo not given)	HT1080 IDH1KD tx 10µM, HT1080NT lethal inconclusive
COc1ccnc2[nH]cc(C(=O)C(=O)N3CCN(C(=O)c4ccccc4)C[C@@H]3C)c12	none (no result: HT1080 IDH1KD tx, ATXN viability, HT1080NT lethal, HepG2 viability, TGFb SMAD3 inh)
O=c1[nH]c(/C=C/c2ccc(Br)cc2)nc2ccccc12	none
CCCCCC(=O)N1C[C@@H](O)[C@H](n2cc(-c3ccc(F)cc3)nn2)C[C@@H]1c1ccccc1	none
COc1ccc(Cn2c(=O)c3[nH]cnc3n(-c3ccccc3C)c2=O)cc1	HT1080 IDH1KD tx 12µM, ATXN viability inconclusive, HT1080NT lethal 12µM
O=S(=O)(Nc1ccc(-n2cccc2)cc1)c1ccc(Cl)c(Cl)c1	HT1080NT lethal inconclusive, TGFb SMAD3 inh 11µM (no result: ATXN2 expr inh)
COc1ccccc1Nc1nn2c(=O)c3ccc(C(=O)N4CCCC(C)C4)cc3nc2s1 (stereo not given)	ATXN viability 32µM!, ATXN2 expr inh inconclusive
Cc1ncoc1C(=O)N1CCOc2ccc(CN3CCN(c4ccccn4)CC3)cc2C1	none (no result: HT1080 IDH1KD tx, HT1080NT lethal, HepG2 viability, ATXN2 expr inh, TGFb SMAD3 inh)
CCOc1ccccc1NC(=O)Cn1nnc(C(=O)NCc2ccc3c(c2)OCO3)c1N	HT1080 IDH1KD tx 11.6µM, ATXN viability inconclusive, HT1080NT lethal inconclusive (no result: ATXN2 expr inh)
O=C(O)c1ccc(N/N=C/c2ccc(-c3ccccc3Cl)o2)cc1	HT1080 IDH1KD tx 23µM, HT1080NT lethal inconclusive
CCOCCCNC(=O)c1ccc(Cn2c(=S)[nH]c3c([nH]c4ccc(OC)cc43)c2=O)cc1	none (no result: ATXN2 expr inh)
CN(c1cccc(NC(=O)c2ccc(N(C)S(=O)(=O)c3ccccc3)cc2)c1)S(C)(=O)=O	HT1080 IDH1KD tx inconclusive, ATXN viability inconclusive (no result: ATXN2 expr inh)
CC(C)CC1C(=O)N(Cc2cn(CCC3OCCCO3)nn2)CCS(=O)(=O)N1Cc1ccc(-c2ccc(Cl)c(Cl)c2)cc1 (stereo not given)	HT1080 IDH1KD tx inconclusive, ATXN viability 32µM, HT1080NT lethal inconclusive, ATXN2 expr inh inconclusive, TGFb SMAD3 inh inconclusive
CCN(CC(=O)NCc1ccc(F)cc1)C(=O)/C=C/c1ccc(S(=O)(=O)N(CC)CC)cc1	HT1080 IDH1KD tx 4.61µM, HT1080NT lethal 16.4µM
Cc1cc(/C=C2\SC(=Nc3ccccc3)NC2=O)c(C)n1-c1ccc(S(N)(=O)=O)cc1	HT1080 IDH1KD tx 5.2µM, HT1080NT lethal 7.3µM, ATXN2 expr inh inconclusive, TGFb SMAD3 inh 13µM
O=S(=O)(c1ccc(F)cc1)N1CCN(c2nc(-c3cccs3)nc3ccccc23)CC1	none (no result: ATXN viability, ATXN2 expr inh)
Cc1ccc(NC(=O)c2ccc(NC(=O)C3CCCC3)cc2)c(C)c1	none (no result: ATXN viability, HepG2 viability, ATXN2 expr inh, TGFb SMAD3 inh)
S=c1nc[nH]c2n[nH]nc12	none (no result: HT1080 IDH1KD tx, ATXN viability, HT1080NT lethal, ATXN2 expr inh)
Cc1ccc(-n2nc(C)c(C(=O)NCCCN3CCN(c4ccc(F)cc4)CC3)c2-n2cccc2)cc1	ATXN2 expr inh inconclusive (no result: HT1080 IDH1KD tx, ATXN viability, HT1080NT lethal)
O=C(Nc1ccccc1)c1cc(C2CCCN(C(=O)C3CC3)C2)on1 (stereo not given)	HepG2 viability 8.91µM, ATXN2 expr inh 10µM
O[C@H]1C[C@H](c2ccc(Cl)cc2)N(Cc2cccs2)C[C@@H]1n1cc(-c2ccc(F)cc2)nn1	HT1080 IDH1KD tx inconclusive, HT1080NT lethal inconclusive, ATXN2 expr inh 32µM, TGFb SMAD3 inh inconclusive (no result: ATXN viability)
